Experimental data taken from PubChem BioAssay AID504707 (The Scripps Research Institute Molecular Screening Center, 2011).
Out of some 340,000 compounds screened, about 280 (0.082%) were called active.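 How the source made its calls: active means percent activation above the mean of all tested compounds plus 3 SD (cut at about 19% in these data); inactive means the rest.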 This excerpt belongs to a sample that is enriched for actives.

Biological target: cAMP-dependent protein kinase type I-alpha regulatory subunit (Bos taurus) + cAMP-dependent protein kinase catalytic subunit beta (Mus musculus) (UniProt P00514+P68181)
Experiment: compounds dissociating PKAc from R1A subunit – biochemical, fluorescence polarization, Cy5-IP20, bovine R1A, mouse PKAc, primary screen (AID 504707);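 further: higher means more PKAc released from R1A so a rise in polarization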
Conditions: PKA-R1A dissociation, at 11.4 µM, hits give high values, scaled: DMSO 0%, 113 µM cGMP 100%

Row | SMILES | activation
1 | COC(=O)[C@H]1Cc2cnoc2C[C@]1(C)C(=O)O | 4.79% (inactive)
2 | O=C(NCc1nnnn1-c1ccc(Cl)cc1)c1ccc2c(c1)OCO2 | 4.42% (inactive)
3 | CCOC(=O)c1cc(-c2sc(NC(=O)c3ccccc3)nc2C)n(-c2ccc(Br)cc2)n1 | 4.25% (inactive)
4 | CC(=O)Nc1ccc(SCC(=O)NC(=O)c2ccc(Cl)cc2)cc1 | 2.13% (inactive)
5 | CC(Sc1ccc(S(=O)(=O)N2CCN(C)CC2)cn1)C(=O)NC1CCCC(C)C1C (configuration not stated) | 1.21% (inactive)
6 | CN(C(=O)CSc1nnc(Nc2ccccc2)s1)C1CCS(=O)(=O)C1 (configuration not stated) | 19.6% (active)
7 | O=C(c1ccc(N2CCCC2=O)cc1)N1CCN(c2ccc(C(F)(F)F)cc2[N+](=O)[O-])CC1 | 0.5% (inactive)
8 | CCOc1cc(C(=O)Nc2c(C)ccc3nsnc23)cc(OCC)c1OCC | 19.5% (active)
9 | COc1ccc(CNc2nnnn2C)cc1 | 19.2% (active)
10 | O=C(CCCN1C(=O)C(c2ccccc2)Oc2cccnc21)Nc1ccccc1Br (configuration not stated) | -1.04% (inactive)
11 | Cc1ccc(S(=O)(=O)N2CCOCC2)cc1NC(=O)c1ccncc1 | -4.48% (inactive)
12 | Cc1ccc(-c2ccc(CN3C(C(C)C)C(=O)N(Cc4cn(CCC5OCCO5)nn4)CCS3(=O)=O)cc2)cc1 (configuration not stated) | -8.79% (inactive)
13 | O=C(ON=C1CCN(S(=O)(=O)c2ccccc2)CC1)c1ccc(Cl)cc1 | 6.75% (inactive)
14 | Cc1ccnc(SC2CC(=O)N(c3ccccc3)C2=O)n1 (configuration not stated) | 8.38% (inactive)
15 | CC(OC(=O)c1cccnc1Cl)C(=O)NC1CCCCC1 (configuration not stated) | 0.33% (inactive)
16 | COc1ccc(C(CNC(=O)CSc2ccccc2)N2CCOCC2)cc1 (configuration not stated) | -7.96% (inactive)
17 | Cc1cccn2c(=O)c3cc(C(=O)NCCN4CCOCC4)c(=N)n(Cc4cccnc4)c3nc12 | 5.89% (inactive)
18 | CC1CCN(C(=O)CSc2nnc(-c3ccco3)n2N)CC1 | -3.33% (inactive)
19 | Cc1ccc(NC(=O)Cn2sc3ccccc3c2=O)cc1 | 8.53% (inactive)
20 | CCOC(=O)C1CCN(C(=O)c2ccc3c(=O)n4nc(Nc5ccccc5CC)sc4nc3c2)CC1 | -0.99% (inactive)
21 | O=C(NCC(F)(F)F)c1ccc(S(=O)(=O)NCCc2ccc3c(c2)OCCO3)cc1 | -0.03% (inactive)

Row | SMILES | activation
22 | C[C@H](CO)N1C[C@H](C)[C@@H](CN(C)C(=O)c2cccc(F)c2)Oc2cc(-c3cncnc3)ccc2S1(=O)=O | 0.35% (inactive)
23 | C[C@H](CO)N1C[C@H](C)[C@@H](CN(C)Cc2ccc3c(c2)OCO3)OCc2cnnn2CCCC1=O | -8.89% (inactive)
24 | O=C(Nc1ccc2c(c1)[C@@H]1C[C@@H](CC(=O)N3CCCCC3)O[C@@H](CO)[C@@H]1O2)NC1CCCCC1 | 19.6% (active)
25 | O=C(NN=Cc1ccc2c(c1)CCC2)c1ccccc1O | 10.6% (inactive)
26 | C[C@H]1CN(c2ccc(Br)cc2)C(=O)[C@@H]1CC(=O)Nc1ccc(Br)cc1 | -2.37% (inactive)
27 | CC1C(=O)N(Cc2cn(CC3CCCCC3)nn2)CCS(=O)(=O)N1Cc1ccc(-c2cccc(N(C)C)c2)cc1 (configuration not stated) | -4.48% (inactive)
28 | COn1c(=O)c(=O)n(OC)c2ccccc21 | -14.3% (inactive)
29 | CC(=NNC(N)=O)C1CC2CCC1CC2 (configuration not stated) | -3.74% (inactive)
30 | Cc1ccc(S(=O)(=O)N(CCc2ccccc2)c2ccc3c(c2)C2CC3CCN2C(=O)OCc2ccccc2)cc1 (configuration not stated) | -0.4% (inactive)
31 | CCOC(=O)C1CCCN(S(=O)(=O)c2ccc3c(c2)C(C)(C)C(=O)N3C)C1 (configuration not stated) | -3.23% (inactive)
32 | NC1=CC(=O)C(=O)c2cccnc21 | 0.52% (inactive)
33 | CCOC(=O)C=Cc1ccc(C(=O)OCC)[nH]1 | 1.4% (inactive)
34 | N#Cc1ccc(OCC(=O)Nc2nc(-c3ccccn3)cs2)cc1 | 8.97% (inactive)
35 | CC1CC(NC(=S)N(C)C)CC(C)(C)C1 (configuration not stated) | 7.75% (inactive)
36 | CC(C)CC1C(=O)N(Cc2cn(Cc3ccco3)nn2)CCS(=O)(=O)N1Cc1ccc(-c2ccc(Cl)c(Cl)c2)cc1 (configuration not stated) | -7.28% (inactive)
37 | COc1ccc2c(c1)CCCO[C@]21O[C@H](CCO)C[C@H](O)[C@H]1O | -17.7% (inactive)
38 | Cc1cccc(C(=O)OCC(=O)Nc2sccc2C(N)=O)c1C | 3.56% (inactive)
39 | CCOc1ccc(C2NC(=S)NC3=C2CCc2ccccc23)cc1 (configuration not stated) | -2.38% (inactive)
40 | Cc1ccc(CCNC(=O)CN2C(=O)CSc3ccc(S(=O)(=O)N4CCOCC4)cc32)cc1 | -7.23% (inactive)
41 | COc1ccc(N)cc1NC(=O)CN1CCOCC1 | 8.37% (inactive)
42 | Cc1cc(C)c2c(=O)n3c(nc2c1)C(CC(C)C)NC(=O)c1cc2ccccc2cc1-3 (configuration not stated) | -8.23% (inactive)

Row | SMILES | activation
43 | Cc1ccc(C(=O)O)cc1-c1ccc(/C=C2\SC(=O)N(CC(=O)Nc3ccc4c(c3)OCO4)C2=O)o1 | 0.69% (inactive)
44 | C[C@H]1CN([C@@H](C)CO)C(=O)CCCn2cc(nn2)CO[C@@H]1CN(C)S(=O)(=O)c1ccc(-n2cccn2)cc1 | 4.21% (inactive)
45 | COc1ccccc1N1CC(C(=O)Nc2nnc(SCC(=O)NC(C)C)s2)CC1=O (configuration not stated) | 24.3% (active)
46 | Cc1cccc(C(=O)C(O)(c2ccccc2)C2CCCCC2=O)c1 (configuration not stated) | -0.27% (inactive)
47 | Cc1ccc(Cc2c(-c3ccccc3)nc3ccc(Cl)cn23)cc1 | -1.62% (inactive)
48 | N#CCCC(C#N)(c1cccnc1)N1CCOCC1 (configuration not stated) | 9.19% (inactive)
49 | COc1ccc([C@H]2C[C@@H](n3cc(COC(=O)c4ccccc4)nn3)[C@H](O)CN2C(=O)c2cccs2)cc1 | -9.97% (inactive)
50 | CN(C)c1ccc(NC(=O)CSc2n[nH]c(-c3ccco3)n2)cc1 | 7.46% (inactive)
51 | CC(C)CCC(=O)Nc1cc(S(=O)(=O)N2CCOCC2)ccc1N1CCCC1 | -1.93% (inactive)
52 | COc1ccc(C=C2CCC3C(CCCC34OCCO4)C2=O)cc1 (configuration not stated) | -11.2% (inactive)
53 | CCN(C(=O)C1CCCN(c2nc(-c3ccc(OC)cc3)no2)C1)c1ccc(OC)cc1 (configuration not stated) | -6.29% (inactive)
54 | COc1cc(Br)c(-c2sc(Nc3ccccc3)n[n+]2-c2ccccc2)cc1OC | -4.44% (inactive)
55 | Cc1noc(C)c1S(=O)(=O)N(C)C[C@H]1OCCCC[C@@H](C)Oc2ccc(NC(=O)CCCN(C)C)cc2C(=O)N([C@H](C)CO)C[C@@H]1C | -9.82% (inactive)
56 | C[C@@H]1CN([C@@H](C)CO)S(=O)(=O)c2ccc(-c3ccc(C(=O)N(C)C)cc3)cc2O[C@@H]1CN(C)Cc1ccccc1C(=O)O | -3.75% (inactive)
57 | O[C@@H]1C[C@H](c2ccccc2)N(Cc2cccs2)C[C@H]1n1cc(C2CC2)nn1 | 8.01% (inactive)
58 | Cc1ccc(C=O)c([B-](F)(F)F)c1 | -6.39% (inactive)
59 | O=C(CN1C(=O)NC2(CCc3ccccc32)C1=O)NC1CCCCC1 (configuration not stated) | -0.6% (inactive)
60 | CCCC(=O)Nc1ncnc2c1ncn2[C@@H]1O[C@@H]2OP(=O)(O)OC[C@H]2[C@H]1OC(=O)CCC | 49.2% (active)
61 | CC(C)n1ncc2c(C(=O)N3CCN(Cc4cccs4)CC3)cc(C3CC3)nc21 | 1.11% (inactive)
62 | Cc1cccc(S(=O)(=O)N(C)C[C@H]2OCc3cnnn3CCCC(=O)N([C@@H](C)CO)C[C@H]2C)c1 | 7.92% (inactive)
63 | CCC(Oc1ccccc1C)C(=O)Nc1ccc(S(=O)(=O)Nc2cc(C)on2)cc1 (configuration not stated) | 20.4% (active)

Row | SMILES | activation
64 | Cc1ccc([C@H]2C[C@H](O)[C@@H](n3cc(COC(=O)c4ccccc4)nn3)CN2CC2CCCCC2)cc1 | -14.8% (inactive)
65 | Cn1ncc2c(NNC(=O)Cc3cccc4ccccc34)ncnc21 | -20.9% (inactive)
66 | CC1CN(C(=O)c2cccc(NS(=O)(=O)c3ccc(Br)cc3)c2)CC(C)O1 (configuration not stated) | -7.05% (inactive)
67 | COCOCCn1cc(CN2CCS(=O)(=O)N(Cc3ccc(-c4ccccc4)cc3)C(CC(C)C)C2=O)nn1 (configuration not stated) | -7.1% (inactive)
68 | COc1ccc(-c2ccc(CN3C(C(C)C)C(=O)N(Cc4cn(CC5CCCCC5)nn4)CCS3(=O)=O)cc2)cn1 (configuration not stated) | 6.26% (inactive)
69 | Cc1onc(-c2ccccc2)c1-c1nnc(COC(=O)c2ccc(N(C)C)cc2)o1 | 11.8% (inactive)
70 | CC1CCCC(NC(=O)COC(=O)c2ccccc2C(=O)N(C)C2CCCCC2)C1C (configuration not stated) | 4.19% (inactive)
71 | Cc1ccn(C(CC(=O)c2ccc(Br)cc2)C(=O)O)n1 (configuration not stated) | -7.77% (inactive)
72 | Cc1ccc(S(=O)(=O)N2C[C@H]3C(=O)C[C@@H](c4cccc5ccccc45)N(S(=O)(=O)c4ccc(C)cc4)[C@H]3C[C@H]2c2ccc(Cl)cc2)cc1 | 1.48% (inactive)
73 | CCc1ccc(OC(C)C(=O)Nc2ccc(S(=O)(=O)Nc3cc(C)on3)cc2)cc1 (configuration not stated) | -6.6% (inactive)
74 | COc1ccc(NC(=O)C[C@H]2C(=O)N(CCc3ccccc3)C[C@@H]2C)cc1 | -0.95% (inactive)
75 | O=C1[C@H]2[C@@H](c3ccc(C(F)(F)F)cc3)N[C@]3(CCCN(Cc4ccc(Br)cc4)C3=O)[C@H]2C(=O)N1Cc1ccccc1 | -1.26% (inactive)
76 | CCc1ccccc1OCC(=O)Nc1nnc(C2CC2)s1 | 8.59% (inactive)
77 | COC(=O)C[C@H]1C[C@@H]2c3cc(NC(=O)Nc4ccccc4)ccc3O[C@@H]2[C@@H](CO)O1 | 1.1% (inactive)
78 | Cc1ccc2nsnc2c1NC(=O)c1ccccc1[N+](=O)[O-] | -6.39% (inactive)
79 | COCC(=O)N(C)C[C@H]1Oc2cc(Br)ccc2S(=O)(=O)N([C@H](C)CO)C[C@H]1C | -4.65% (inactive)
80 | COc1ccc(CN2C(=O)C(CC(=O)NCCCCc3ccccc3)CC(C(=O)N3CCOCC3)=C2C)cc1 (configuration not stated) | -0.11% (inactive)
81 | C[C@H](CO)N1C[C@H](C)[C@@H](CN(C)S(=O)(=O)c2ccc(Oc3ccccc3)cc2)OCc2cn(nn2)CCCC1=O | 1.58% (inactive)
82 | CC1=C(C(=O)N(C)C)CC(CC(=O)NCCc2ccccn2)C(=O)N1CCC1=CCCCC1 (configuration not stated) | 3.98% (inactive)
